Shown are actives, neighbours in structure and some others; about 32% of the full set was active somewhere.
CYP2C9 act: increases human cytochrome P450 2C9 activity. hit rate 1.4% among 96,000. activation factor at 5 µM. P11712. recombinant CYP2C9, luciferin-H conversion, luminescence; stronger effect = higher value; factor 1 = untreated enzyme, 0 = blocked. AID 1024;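 active = activation factor of 2 or more for CYP2C9 at a 5 µM dose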;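 also: 0 = sulfaphenazole-blocked wells and 1 = vehicle-only wells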
CYP2C19 act: increases human CYP2C19 enzyme activity; P33261; recombinant CYP2C19, luciferin-H EGE luminescence; stronger effect = higher value; 0 = fully inhibited enzyme, 1 = untreated enzyme; activation factor at 5 µM; 96,000 tested, under 10 active;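 active = activation factor of at least 2 at 5 µM in the primary screen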;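 also: 0 = wells with 2.5 mM tranylcypromine and 1 = vehicle-only wells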
Target sequence (P33261 whole entry, looked up): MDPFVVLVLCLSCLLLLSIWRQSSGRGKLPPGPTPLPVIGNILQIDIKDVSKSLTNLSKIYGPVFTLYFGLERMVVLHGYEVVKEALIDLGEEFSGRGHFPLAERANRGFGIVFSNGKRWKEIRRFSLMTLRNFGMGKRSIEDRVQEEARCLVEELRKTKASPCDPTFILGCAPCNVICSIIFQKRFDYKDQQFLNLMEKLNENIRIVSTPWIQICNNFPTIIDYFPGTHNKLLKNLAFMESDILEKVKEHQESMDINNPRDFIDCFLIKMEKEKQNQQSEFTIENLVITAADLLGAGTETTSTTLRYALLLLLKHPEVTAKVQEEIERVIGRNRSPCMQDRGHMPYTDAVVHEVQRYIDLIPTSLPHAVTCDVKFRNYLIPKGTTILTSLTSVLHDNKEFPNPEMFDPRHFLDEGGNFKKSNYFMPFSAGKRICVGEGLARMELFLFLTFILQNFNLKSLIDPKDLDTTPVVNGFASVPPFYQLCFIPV
CYP2C9 inh: blocks human cytochrome P450 2C9; P11712; CYP2C9 Supersomes, luciferin-H conversion, luminescence; inhibition, % at 5 µM; hit rate 20% among 96,000; AID 777;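 active = blocking of liver enzyme CYP2C9 beyond about 50% at 5 µM, limit read from the data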
PostGolgi ctrl: yeast control strain growth, post-Golgi counter-screen; efflux-deficient yeast background strain, growth absorbance A615, 16 h; inhibition, % at 10 µM; hit rate 5% among 98,000; AID 738
PostGolgi yeast: growth inhibition of a yeast mutant, post-Golgi transport screen; AID 739; inhibition, % at 10 µM; post-Golgi transport phenotypic cell assay; hit rate 0.9% among 98,000;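 also: yeast cells grown in 1536-well plates; yeast grown about 18 h at 30C before absorbance read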
CYP2C19 inhib: inhibitors of human CYP2C19; P33261; CYP2C19 Supersomes, luciferin-H EGE luminescence, 30 min; inhibition, % at 5 µM; hit rate 21% among 96,000; AID 778;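 active = CYP2C19 inhibition above a set limit at 5 µM in the primary screen, cut at about 50% in these data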;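 also: plate controls were negative control wells for no effect and 2.5 mM tranylcypromine positive control for full effect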
Active calls of the source: *; . = no result given. Rule as the data show it, unless noted: active = inhibition above about 30%; inactive = the rest.

SMILES	CYP2C9 act	CYP2C19 act	CYP2C9 inh	PostGolgi ctrl	PostGolgi yeast	CYP2C19 inhib
CC#CCNCc1ccccc1	1.1	1.2	-8	8	0	-17
Cc1ccc(C(=O)CNc2nc3c(c(=O)[nH]c(=O)n3C)n2Cc2ccccc2)cc1	0.2	0.1	79*	6	4	88*
COc1ccc(S(=O)(=O)N(CC(=O)N2CCN(c3ccccc3OC)CC2)c2ccccc2)cc1	0.1	0.2	87*	.	.	85*
O=C(O)c1cccc(CN2C(=O)CSC2=O)c1	0.9	0.5	14	36*	-2	46
Cc1ncc(CSc2nnnn2-c2ccccc2)c(N)n1	1.1	0.4	-13	32*	-3	64*
C/C(N)=C(/C#N)C(=O)COC(=O)c1cc(C)n(-c2ccc(F)cc2)c1C	0.6	0.4	42	29	1	59*
COC(=O)c1ccc(NC(=O)c2cccc(Cl)c2)o1	0.7	0.8	25	8	16	18
CC1(C)CC(=O)c2sc(N3CCCCC3)nc2C1	0.7	0.4	26	-3	12	58*
CCOC(=O)c1ccc(N=c2sc(C(=O)OC)cc(=O)n2Cc2ccco2)cc1	0.5	0.8	49	57*	1	16
Cc1ccc(-n2c(C)cc(/C=N/NC(=O)c3ccncc3)c2C)c(C)c1	0.8	0.8	22	-8	1	18
CC1CCCCC1NC(=O)CN1C(=O)NC(Cc2ccccc2)(Cc2ccccc2)C1=O (stereo unspecified)	0.8	0.4	20	1	-2	60*
COc1ccc(C(C)C)cc1S(=O)(=O)N1CCN(C)CC1	1.2	0.6	-16	1	-14	37
O=C(Nc1ccc(S(=O)(=O)N2CCCC2)cc1)N1c2ccccc2Sc2ccccc21	0.3	0.9	74*	18	-3	8
CCNC(=O)c1sc(-c2ccccc2)nc1C	1.1	0.4	-10	8	6	56*
CC(=O)NC(=S)Nc1ccc(NC(=O)COc2ccc(Cl)cc2)cc1	1.1	0.9	-10	-1	4	8
CS(=O)(=O)N1N=C(c2ccc(Br)cc2)CC1c1cccs1 (stereo unspecified)	0.6	0.1	35	9	2	92*
O=C(O)CCc1ccc(S(=O)(=O)N2CCOCC2)cc1	1	1	4	-2	1	4
Cn1c(=O)[nH]c(=O)c2c1nc(N1CCOCC1)n2CCCSc1ncccn1	0.9	1.1	7	8	1	-9
COc1cccc(/C=N/NC(=O)c2nc(-c3ccccc3)cc(-c3ccccc3)n2)c1	0.7	0.7	27	11	0	34
CCCn1c(NC(=O)c2cccc(C)c2C)nc2ccccc21	0.8	0.3	17	13	-3	75*
O=C(Cc1c(O)c2ccccc2[nH]c1=O)NC1CCCCCC1	1.2	1.1	-18	0	8	-11
O=C(COc1ccc(S(=O)(=O)N2CCCC2)cc1)NCCC1=CCCCC1	0.1	0.6	86*	7	6	43
CCCOc1ccccc1C(=O)N(Cc1cccs1)C1CCS(=O)(=O)C1 (stereo unspecified)	1	0.9	4	3	2	6
Cc1ccc2nc(N3CCN(Cc4nnnn4Cc4ccccc4)CC3)c(C#N)cc2c1	0.1	0.2	89*	20	-5	78*
COc1ccc(S(=O)(=O)NCCc2ccc(F)cc2)cc1	0.6	0	38	4	1	100*
CCc1ccc(N2CCCn3c2nc2c3c(=O)n(CCN3CCOCC3)c(=O)n2C)cc1	0.9	0.9	7	.	.	7
CC(C)(C)C(=O)NC(=C(Cl)Cl)P(=O)(O)O	1.1	1.1	-14	-1	-7	-11

Screens (PubChem)
